dFosB activator = activators of mouse delta FosB homodimer; P13346; purified delta FosB, TAMRA-CDK5 oligo fluorescence polarization; percent of positive-control signal above neutral wells; activation, % at 25 µM; 340,000 compounds, 0.99% hits; AID 493131;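 active = mean activation above about 17%, with every replicate also reaching it, limit read from the data, passing the limit was not always enough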
Target sequence (P13346 whole entry, looked up): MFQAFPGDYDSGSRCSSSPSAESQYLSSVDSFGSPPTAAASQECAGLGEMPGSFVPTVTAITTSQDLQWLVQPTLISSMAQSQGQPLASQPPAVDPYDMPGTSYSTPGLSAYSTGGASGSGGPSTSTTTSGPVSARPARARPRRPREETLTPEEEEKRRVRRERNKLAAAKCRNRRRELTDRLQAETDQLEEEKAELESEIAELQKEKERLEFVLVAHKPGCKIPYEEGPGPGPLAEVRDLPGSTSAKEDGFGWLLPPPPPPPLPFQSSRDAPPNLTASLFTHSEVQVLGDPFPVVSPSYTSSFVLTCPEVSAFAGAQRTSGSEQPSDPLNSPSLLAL
INS-1E GSIS act = GLuc luminescence reporter in INS-1E cells, primary screen for activators of glucose-dependent secretion of insulin; INS-1E GLuc reporter insulin secretion, 2-3 h; activation, % at 16.6 µM; 370,000 compounds, 0.61% hits; AID 743287;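 active = lowest replicate activation of at least 40%, so every replicate reaches that level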
Neddylation inh = blocks human cullin neddylation; P61081+Q13564; TR-FRET cullin neddylation, biochemical; inhibition, % at 25 µM; 360,000 compounds, 0.58% hits; AID 651699; in the data active = inhibition above about 36%
Vif inh = blocks HIV Vif function; AID 602346; inhibition, % at 7.49 µM; 340,000 compounds, 0.35% hits; HEK293T cells, Vif self-association by quenched fluorescence, imaging, 24 h; in the data active = inhibition above about 50%, passing the limit was not always enough
A1 inh = inhibitors of the anti-apoptotic protein A1, read as caspase activation; MEF A1-2A-BIM cells, Caspase-Glo 3/7 luminescence, 3 h; percent of clofoctol response, vehicle zero; caspase activation, % (test concentration not listed); 330,000 compounds, 0.066% hits; AID 2462;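 active = over half of replicate activation scores above 10%, or exactly half above 10 with the replicate mean above 10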
Neddyl conf = cullin neddylation inhibition, confirmation. shares compounds with Neddylation inh. 1,800 compounds, 13% hits. calls only at 25 µM. AID 652217. TR-FRET cullin neddylation biochemical assay; in the data active = inhibition above about 40%;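 also: neddylation substrate is the cullin 1 ring ligase complex with SKP2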
A number is an active result; i = inactive; ? = inconclusive; nt = no result given; + = active, no number. Compounds with a hit are over-represented: about 1.9% of the library has one in this group of screens.

SMILES	dFosB activator	INS-1E GSIS act	Neddylation inh	Vif inh	A1 inh	Neddyl conf
CN(C)CCCNC(=O)C[C@@H]1CC[C@H]2[C@@H](COc3ccc(NS(C)(=O)=O)cc3C(=O)N2C)O1	nt	i	nt	nt	nt	nt
Cc1ccc(/C=N/n2c(-c3cccc(Cl)c3)n[nH]c2=S)o1	nt	i	i	i	i	nt
CCSC1=C(C#N)C(CC(C)C)C2=C(CCCC2=O)N1 (stereo not drawn)	nt	i	37.7	i	i	i
COCC(C)NC(=O)c1ccc2nc(-c3ccccc3)c(-c3ccccc3)nc2c1 (stereo not drawn)	i	i	41	i	i	+
COc1cccc(-n2c(N)c(C(=O)Nc3c(C)n(C)n(-c4ccccc4)c3=O)c3nc4ccccc4nc32)c1	i	i	50.7	i	i	i
CCN(CC)C(=O)c1ccc2nc(-c3ccccc3)c(-c3ccccc3)nc2c1	i	i	44	i	i	i
CCN(CC)S(=O)(=O)c1ccc(Cl)c(NC(=O)COC(=O)/C=C/c2ccc(O)c(OC)c2)c1	i	nt	39.7	?	i	i
CCOC(=O)Cc1csc(NC(=O)/C=C/c2ccc(Cl)cc2)n1	i	i	37.7	i	i	i
C=CCNC(=O)C(C#N)c1nc2ccccc2nc1N1CCN(Cc2ccccc2)CC1 (stereo not drawn)	i	nt	42	i	i	i
O=C(NC1CCCc2ccccc21)c1cccc(Br)c1 (stereo not drawn)	i	i	i	i	i	nt
C[C@@H]1CN([C@@H](C)CO)C(=O)CCCn2cc(nn2)CO[C@H]1CN(C)S(=O)(=O)c1ccc(F)cc1	nt	i	nt	nt	nt	nt
Nc1nonc1-n1nnc(C(=O)N/N=C/c2ccc(F)cc2)c1-c1ccc2c(c1)OCO2	i	i	i	i	i	nt
C[C@H]1CN([C@@H](C)CO)C(=O)c2cc(C#CCc3ccccc3)cnc2O[C@H]1CN(C)Cc1ccc(C(=O)O)cc1	nt	i	nt	nt	nt	nt
Cc1onc(-c2ccccc2)c1C(=O)Nc1ccc2c(C)cc(=O)oc2c1	i	nt	40.6	i	i	i
CCN=C1NC(c2ccc(Cl)cc2)C(C(=O)OC)=C(C)N1Cc1cccc(C(F)(F)F)c1 (stereo not drawn)	nt	i	nt	nt	nt	nt
O=C(Cc1ccccn1)N1CC(=O)N2[C@H](CO)[C@H](c3ccc(-c4ccc(F)cc4)cc3)[C@H]2C1	nt	i	nt	nt	nt	nt
COc1ccc(C2C3=C(CC(C)(C)CC3=O)Nc3c2c(=O)[nH]c2nc(C)nn32)cc1 (stereo not drawn)	i	nt	47	i	i	+
CC(=O)/C=C\c1cn(-c2ncc(C(F)(F)F)cc2Cl)c2ccccc12	i	nt	i	nt	i	nt
Cc1ccc(NC(=O)CSCC(=O)N2CCN(C(=O)c3ccco3)CC2)cc1	i	nt	i	i	i	nt
Cc1csc2ncc(C(=O)NCc3ccco3)c(=O)n12	i	i	43.2	i	i	i
CNC[C@H]1OCCCC[C@@H](C)Oc2ccc(NC(=O)c3ccccc3)cc2C(=O)N([C@@H](C)CO)C[C@@H]1C	nt	i	nt	nt	nt	nt
COC(=O)c1cc(OC)c(OC)c(OC)c1[N+](=O)[O-]	i	i	i	i	i	nt
C[C@@H]1CN([C@H](C)CO)C(=O)c2cc(C#Cc3ccccc3F)cnc2O[C@H]1CN(C)C	nt	i	nt	nt	nt	nt
COc1ccc2c3c([nH]c2c1)[C@@H](CO)N(C(=O)Nc1ccc(F)cc1)CC31CN(C(=O)Cc2ccncc2)C1	nt	i	nt	nt	nt	nt
Cc1ccc(S(=O)(=O)/C(C#N)=C/c2c(N3CCCCC3)nc3ccccn3c2=O)cc1	nt	i	i	i	i	nt
SMILES	dFosB activator	INS-1E GSIS act	Neddylation inh	Vif inh	A1 inh	Neddyl conf
COc1cc2oc(=O)cc(CN3CCCCC3)c2cc1Cl	nt	i	41	nt	nt	i
C[C@H]1CN([C@@H](C)CO)C(=O)c2cc(NS(=O)(=O)c3ccc(Cl)cc3)ccc2O[C@@H]1CN(C)S(C)(=O)=O	nt	i	nt	nt	nt	nt
COc1ccc(-n2nc3c(N4CCC(C(=O)NCc5ccccc5C)CC4)nnc(C)c3c2C)cc1	77	nt	i	i	i	nt
O=C(c1cnn2c(C(F)F)cc(-c3ccccc3)nc12)N1CCOCC1	i	nt	41.1	i	i	i
CCC/C(=C1/c2ccccc2C(=O)N1c1ccccc1)c1ccc2[nH]ccc2c1	i	i	44	i	i	i
CCOc1ccc2[nH]c(=O)c(CN(CCO)C(=O)CC)cc2c1	i	nt	39.8	i	i	+
CCN1CCN(c2ccc(Nc3ccnc4ccccc34)cc2)CC1	36	nt	i	i	i	nt
CCc1ccccc1Cn1c(=O)oc2cccnc21	i	i	48.5	i	i	i
O=C(N/N=C/c1ccc2cccnc2c1)c1nc2ccccc2c(=O)[nH]1	i	i	46	i	i	i
COCC(=O)Nc1ccc2c(c1)[C@H]1C[C@@H](CC(=O)N(C)C)O[C@H](CO)[C@H]1O2	nt	i	nt	nt	nt	nt
O=C(N/N=C/c1sc(N2CCOCC2)nc1-c1ccccc1)c1ccccc1O	i	i	48.5	i	i	i
S=c1[nH]nc(-c2ccccc2)n1CC1CCCO1 (stereo not drawn)	i	nt	i	i	i	nt
COC(=O)C1=CN(c2cc(C)cc(C)c2)C=C(C(=O)OC)C1c1ccc(OC)c(O)c1	i	nt	47	i	i	+
O=S(=O)(Nc1nc2ccccc2nc1Nc1ccc2c(c1)OCO2)c1ccc(F)cc1	i	i	38	i	i	i
CCOC(=O)c1c(NC(=O)c2nn(CC)cc2Br)sc2c1CCCCC2	i	nt	nt	i	i	nt
O=C(NCc1ccccc1)C(c1ccccc1F)n1c(=O)c(-c2ccccc2)nc2ccccc21 (stereo not drawn)	nt	i	i	nt	nt	nt
O=C(NCc1ccco1)c1ccc(Cn2c(=O)c3ccccc3n(Cc3ccc(Cl)cc3)c2=O)cc1	i	nt	i	i	i	nt
O=C(NNC(=O)c1sc2cccc(Cl)c2c1Cl)NC1CCCCC1	i	nt	i	i	i	nt
O=C(CN1c2cccc3cccc(c23)S1(=O)=O)Nc1ccc(F)c(F)c1F	i	i	41.6	i	i	i
COc1ccccc1CCCNC(=O)C1CCC(=O)N(Cc2ccccc2F)C1 (stereo not drawn)	i	i	i	i	8.6	nt
C[C@H](CO)N1C[C@H](C)[C@H](CN(C)C(=O)Nc2ccc3c(c2)OCO3)Oc2ccc(NC(=O)Nc3ccc(C(F)(F)F)cc3)cc2CC1=O	nt	i	nt	nt	nt	nt
COc1ccc(-c2cc(C(=O)N(C)CC(=O)Nc3ccccc3Br)c3ccccc3n2)cc1OC	i	i	47	i	i	+
C[C@@H]1CN([C@@H](C)CO)S(=O)(=O)c2ccc(/C=C/c3ccccc3)cc2O[C@@H]1CN(C)C(=O)c1ccc2c(c1)OCO2	nt	i	nt	nt	nt	nt
CCCNC(=O)N1CC2(CCN(S(=O)(=O)CC)CC2)c2c(n(C)c3cc(OC)ccc23)[C@H]1CO	nt	i	nt	nt	nt	nt
COCCn1c(C)cc(/C=C(\C#N)C(=O)OCC(=O)Nc2ccc(S(N)(=O)=O)cc2)c1C	i	i	40.0	i	nt	+
O=C(Nc1ccnc(-c2cccnc2)n1)c1cccs1	i	i	i	119	i	nt

Compound activity: PubChem BioAssay, several laboratories
